Laboratory results from PubChem BioAssay (EPA / NIEHS).
The source made the active and inactive calls. Rule for the calls: active = hit-call score of the fitted dose curve at least 0.9, where 1 is the maximum; inactive = score below 0.9.

What was measured:
[1] = ATG_CRE_CIS: Attagene CIS-FACTORIAL HepG2 Assay for human cAMP Responsive Element (CRE) binding protein 3 (AID 2282926); settings: HepG2 CRE cis-reporter, Attagene multiplexed mRNA; actives raise or lower the signal
How it was run: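 We dosed HepG2 cells bearing multiple cis-promoter reporter units for 24 h and measured reporter mRNA by RT-PCR with capillary electrophoresis detection. Bidirectional concentration-response fitting used DMSO as negative control.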

[2] = biological target: CCAAT/enhancer-binding protein beta (Homo sapiens) (UniProt P17676); assay: ATG_C_EBP_CIS: Attagene CIS-FACTORIAL HepG2 Assay for human CCAAT/Enhancer Binding Protein (C/EBP) beta (AID 2282927); settings: HepG2 Attagene cis-factorial transcription factor reporter; actives raise or lower the signal
How it was run: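 Transiently transfected HepG2 (MRTU library, endogenous TF-driven promoters); 24 h dosing; total RNA → oligo(dT) RT → PCR → 6-FAM primer extension → HpaI digest → CE; fit bidirectionally vs DMSO.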

[3] = ATG_CMV_CIS: Attagene CIS-FACTORIAL HepG2 Assay for human CMV (Internal Marker) (AID 2282928); settings: HepG2 CMV promoter reporter, transcription factor profiling; actives raise or lower the signal;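 note: endpoint acts as a background internal control marker rather than a target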
How it was run: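 After transient transfection of HepG2 with reporter transcription units driven by cis-regulatory promoters, cells receive test chemical for 24 h. Labeled reporter amplicons, digested with HpaI, are sized and quantified by capillary electrophoresis against DMSO.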

[4] = ATG_DR4_LXR_CIS: Attagene CIS-FACTORIAL HepG2 Assay for human Liver X Receptor (LXR), DR4 submotif (AID 2282929); settings: HepG2 Attagene DR4 cis-reporter, mRNA transcription; actives raise or lower the signal
How it was run: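 DR4 cis-reporter in HepG2, 24 h exposure. Detection: RT-PCR, 6-FAM labelling, CE fragment analysis. Endpoint fitted bidirectionally, DMSO = baseline.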

[5] = biological target: Aryl hydrocarbon receptor (Homo sapiens) (UniProt P35869); assay: ATG_Ahr_CIS: Attagene CIS-FACTORIAL HepG2 Assay for human Aryl Hydrocarbon Receptor (Ahr) (AID 2282930); settings: HepG2 AhR cis-factorial reporter transcription; actives raise or lower the signal
How it was run: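 Read-out: reporter mRNA quantified by RT-PCR with fluorescent primer extension and capillary electrophoresis. Human HepG2 liver cells carried transfected cis-promoter reporter units and were exposed to chemical for 24 h; gain or loss fitted relative to DMSO.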

[6] = ATG_AP_1_CIS: Attagene CIS-FACTORIAL HepG2 Assay for human Activator Protein 1 (AP-1) (AID 2282931); settings: HepG2 Attagene cis-factorial AP-1 reporter mRNA; actives raise or lower the signal
How it was run: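 Cis-regulated reporter units transiently expressed in HepG2 report endogenous transcription-factor activity. Signal: reporter mRNA at 24 h, via RT-PCR and fluorescent capillary electrophoresis. Endpoint derived by bidirectional fitting, DMSO as negative control.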

[7] = ATG_AP_2_CIS: Attagene CIS-FACTORIAL HepG2 Assay for human Activator Protein 2 (AP-2) (AID 2282932); settings: HepG2 AP-2 cis-reporter, Attagene transcription factor profiling; actives raise or lower the signal
How it was run: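 HepG2 cells transiently transfected with cis-element reporter units and exposed for 24 h. Reporter mRNA measured by RT-PCR, FAM labelling, HpaI digestion and capillary electrophoresis. Changes in either direction fitted relative to DMSO.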

[8] = biological target: Retinoic acid receptor alpha (Homo sapiens) (UniProt P10276); assay: ATG_DR5_RAR_CIS: Attagene CIS-FACTORIAL HepG2 Assay for human Retinoic Acid Receptor Alpha (RARE), DR5 submotif (AID 2282934); settings: HepG2 Attagene cis-factorial RARE DR5 reporter, mRNA; actives raise or lower the signal
How it was run: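 Read-out: DR5-driven reporter transcript measured by RT-PCR, 6-FAM primer extension, HpaI digest and capillary electrophoresis. Human HepG2 liver cells carry transiently transfected cis-element reporter constructs; dosing lasts 24 h. Gain or loss of signal fitted against DMSO baseline.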

[9] = biological target: Transcription factor E2F1 (Homo sapiens) (UniProt Q01094); assay: ATG_E2F_CIS: Attagene CIS-FACTORIAL HepG2 Assay for human E2F Transcription Factor 1 (AID 2282935); settings: HepG2 Attagene cis-reporter, E2F reporter RNA transcripts; actives raise or lower the signal
How it was run: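 Endogenous E2F1 activity read through cis-promoter reporter units transfected into HepG2. After 24 h compound treatment, reporter mRNA measured by RT-PCR, HpaI digestion and capillary electrophoresis. Bidirectional fit versus DMSO.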

[10] = ATG_E_Box_CIS: Attagene CIS-FACTORIAL HepG2 Assay for human Enhancer Box (E-box) (AID 2282936); settings: HepG2 E-box cis-reporter transcription, actives raise or lower the signal
How it was run: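 HepG2 cells transiently transfected with multiplexed cis-element reporter units, dosed 24 h; reporter mRNA quantified by RT-PCR, 6-FAM labelling, HpaI digestion and capillary electrophoresis. E-box (USF1) signal fitted bidirectionally vs DMSO.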

[11] = ATG_M_61_CIS: Attagene CIS-FACTORIAL HepG2 Assay for M61 Transcription Factor (Internal Marker) (AID 2282937); settings: HepG2 Attagene CIS-FACTORIAL M61 internal marker reporter; actives raise or lower the signal
How it was run: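 Background-control endpoint: HepG2 cells with cis-regulated reporter constructs, 24 h exposure, reporter mRNA detected via fluorescent primer extension and capillary electrophoresis; values from bidirectional fitting with DMSO baseline.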

[12] = ATG_EGR_CIS: Attagene CIS-FACTORIAL HepG2 Assay for human Early Growth Response 1 (EGR1) (AID 2282938); settings: HepG2 Attagene CIS-FACTORIAL EGR reporter mRNA; actives raise or lower the signal
How it was run: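 Endpoint derived by bidirectional fitting versus DMSO vehicle. Method: cis-promoter reporter units transfected into HepG2, 24 h dosing, RNA isolation, RT-PCR with 6-FAM primer extension and HpaI digestion, then capillary electrophoresis fluorescence detection.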

[13] = ATG_M_19_CIS: Attagene CIS-FACTORIAL HepG2 Assay for M19 Transcription Factor (Internal Marker) (AID 2282939); settings: HepG2 Attagene CIS-FACTORIAL M19 internal marker reporter; actives raise or lower the signal
How it was run: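 Chemical-treated HepG2 (24 h) with MRTU constructs; reporter transcripts detected by fluorescent RT-PCR fragment analysis on capillary electrophoresis. Internal background marker, DMSO as baseline.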

[14] = ATG_ERE_CIS: Attagene CIS-FACTORIAL HepG2 Assay for Estrogen Response Element (ERE) (AID 2282940); settings: HepG2 ERE cis-reporter, Attagene RNA transcript; actives raise or lower the signal
How it was run: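 Human liver cells (HepG2) bearing transiently transfected, promoter-regulated reporter units were exposed 24 h. Reporter mRNA induction was detected by capillary electrophoresis of labelled RT-PCR products and fitted bidirectionally to DMSO.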

[15] = ATG_Ets_CIS: Attagene CIS-FACTORIAL HepG2 Assay for human Erythroblast Transformation Specific (ETS) (AID 2282941); settings: HepG2 ETS cis-reporter transcription, actives raise or lower the signal
How it was run: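 Human HepG2 hepatoma cells were transiently transfected with promoter-driven reporter constructs and treated for 24 hours. Reporter transcripts were quantified by RT-PCR with fluorescent primer extension; bidirectional curve fitting used DMSO as reference.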

[16] = ATG_FoxO_CIS: Attagene CIS-FACTORIAL HepG2 Assay for human Forkhead box O (FoxO) (AID 2282943); settings: HepG2 Attagene cis-reporter, FoxO element, mRNA; actives raise or lower the signal
How it was run: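 Read-out: fluorescence of 6-FAM-labelled reporter cDNA fragments resolved by capillary electrophoresis. Transiently transfected HepG2 cells were dosed for 24 h; activity fitted in both directions relative to DMSO controls.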

[17] = ATG_GATA_CIS: Attagene CIS-FACTORIAL HepG2 Assay for human GATA Binding Protein (AID 2282944); settings: HepG2 GATA cis-element reporter, Attagene multiplex mRNA; actives raise or lower the signal
How it was run: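 Transfected cis-reporter HepG2 cells were treated with chemicals for 24 hours. Total RNA was then converted to cDNA, amplified with reporter-specific primers and analysed by fluorescent capillary electrophoresis, using DMSO-treated wells as baseline.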

[18] = ATG_BRE_CIS: Attagene CIS-FACTORIAL HepG2 Assay for human Bone Morphogenetic Protein (BMP) Response Element (BRE) (AID 2282933); settings: HepG2 BMP response element reporter, Attagene transcription factor profiling; actives raise or lower the signal
How it was run: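 A HepG2 multiplex reporter system measured inducible reporter mRNA 24 h post-dosing. Detection: RT-PCR, 6-FAM primer extension, HpaI digestion, capillary electrophoresis. Activity fitted bidirectionally relative to DMSO.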

[19] = biological target: Hepatocyte nuclear factor 3-beta (Homo sapiens) (UniProt Q9Y261); assay: ATG_FoxA2_CIS: Attagene CIS-FACTORIAL HepG2 Assay for human Forkhead box A2 (FOXA2) (AID 2282942); settings: HepG2 cis-reporter transcription factor activity, 24 h; actives raise or lower the signal
How it was run: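 Measured: reporter mRNA induction or loss in HepG2 transiently carrying multiple cis-regulated reporter units, 24 h after dosing. Quantified by RT-PCR plus capillary electrophoresis, normalised to DMSO.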

Measured: AC50

Hepatocyte nuclear factor 3-beta (Homo sapiens), sequence (Q9Y261 whole entry, looked up): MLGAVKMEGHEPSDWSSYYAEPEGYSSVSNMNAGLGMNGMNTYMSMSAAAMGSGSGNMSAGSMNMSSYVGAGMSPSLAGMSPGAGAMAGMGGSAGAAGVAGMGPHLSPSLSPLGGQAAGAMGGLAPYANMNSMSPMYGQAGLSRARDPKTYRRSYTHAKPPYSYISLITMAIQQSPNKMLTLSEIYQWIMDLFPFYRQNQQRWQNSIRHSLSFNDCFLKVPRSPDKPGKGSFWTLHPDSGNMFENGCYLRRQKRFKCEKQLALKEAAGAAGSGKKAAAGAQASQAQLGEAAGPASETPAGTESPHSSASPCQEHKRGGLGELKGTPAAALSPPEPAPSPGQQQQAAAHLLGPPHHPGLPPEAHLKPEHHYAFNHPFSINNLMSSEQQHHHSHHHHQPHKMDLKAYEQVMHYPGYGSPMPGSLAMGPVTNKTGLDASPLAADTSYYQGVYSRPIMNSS
Transcription factor E2F1 (Homo sapiens), sequence (Q01094 whole entry, looked up): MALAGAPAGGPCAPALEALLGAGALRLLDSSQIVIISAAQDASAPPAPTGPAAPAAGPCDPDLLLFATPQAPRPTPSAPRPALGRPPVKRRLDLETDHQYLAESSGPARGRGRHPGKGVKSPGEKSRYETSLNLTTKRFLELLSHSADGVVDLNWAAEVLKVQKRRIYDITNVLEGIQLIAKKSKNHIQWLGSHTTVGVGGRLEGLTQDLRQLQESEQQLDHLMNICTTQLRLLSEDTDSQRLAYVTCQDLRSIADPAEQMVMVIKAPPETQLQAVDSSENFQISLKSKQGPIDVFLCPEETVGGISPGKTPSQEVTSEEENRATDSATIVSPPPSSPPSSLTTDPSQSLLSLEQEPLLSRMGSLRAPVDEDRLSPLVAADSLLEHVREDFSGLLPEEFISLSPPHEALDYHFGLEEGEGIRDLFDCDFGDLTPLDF
CCAAT/enhancer-binding protein beta (Homo sapiens), sequence (P17676 whole entry, looked up): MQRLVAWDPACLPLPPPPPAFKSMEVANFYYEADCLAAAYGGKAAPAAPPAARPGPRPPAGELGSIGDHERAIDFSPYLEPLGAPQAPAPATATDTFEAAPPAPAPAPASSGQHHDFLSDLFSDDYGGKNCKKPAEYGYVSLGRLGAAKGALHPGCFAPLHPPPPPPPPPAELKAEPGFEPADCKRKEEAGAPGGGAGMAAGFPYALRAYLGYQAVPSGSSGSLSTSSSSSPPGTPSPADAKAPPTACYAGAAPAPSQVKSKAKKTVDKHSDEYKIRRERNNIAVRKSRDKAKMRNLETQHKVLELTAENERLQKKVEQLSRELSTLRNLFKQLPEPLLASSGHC
Aryl hydrocarbon receptor (Homo sapiens), sequence (P35869 whole entry, looked up): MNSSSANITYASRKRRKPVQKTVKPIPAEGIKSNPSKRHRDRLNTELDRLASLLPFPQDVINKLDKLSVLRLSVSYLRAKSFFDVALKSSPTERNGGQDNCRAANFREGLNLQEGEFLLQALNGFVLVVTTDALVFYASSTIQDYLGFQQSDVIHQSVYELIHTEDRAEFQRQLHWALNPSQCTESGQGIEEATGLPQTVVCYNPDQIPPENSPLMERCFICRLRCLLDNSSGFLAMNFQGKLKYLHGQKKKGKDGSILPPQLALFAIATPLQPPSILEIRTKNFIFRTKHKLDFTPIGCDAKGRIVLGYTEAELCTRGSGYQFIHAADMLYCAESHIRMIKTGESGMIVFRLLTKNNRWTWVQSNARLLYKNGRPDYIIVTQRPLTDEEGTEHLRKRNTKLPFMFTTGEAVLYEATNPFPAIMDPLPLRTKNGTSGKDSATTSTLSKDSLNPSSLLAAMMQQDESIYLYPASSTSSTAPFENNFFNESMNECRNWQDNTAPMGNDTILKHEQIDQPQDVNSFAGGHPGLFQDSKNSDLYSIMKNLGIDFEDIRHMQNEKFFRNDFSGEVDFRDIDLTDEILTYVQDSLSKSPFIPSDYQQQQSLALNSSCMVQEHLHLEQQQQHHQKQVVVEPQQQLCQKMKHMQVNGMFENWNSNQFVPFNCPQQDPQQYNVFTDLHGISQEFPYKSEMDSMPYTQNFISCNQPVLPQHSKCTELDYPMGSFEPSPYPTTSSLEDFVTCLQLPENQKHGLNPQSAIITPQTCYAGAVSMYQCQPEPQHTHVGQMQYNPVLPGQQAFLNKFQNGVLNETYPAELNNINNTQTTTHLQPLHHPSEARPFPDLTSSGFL
Retinoic acid receptor alpha (Homo sapiens), sequence (P10276 whole entry, looked up): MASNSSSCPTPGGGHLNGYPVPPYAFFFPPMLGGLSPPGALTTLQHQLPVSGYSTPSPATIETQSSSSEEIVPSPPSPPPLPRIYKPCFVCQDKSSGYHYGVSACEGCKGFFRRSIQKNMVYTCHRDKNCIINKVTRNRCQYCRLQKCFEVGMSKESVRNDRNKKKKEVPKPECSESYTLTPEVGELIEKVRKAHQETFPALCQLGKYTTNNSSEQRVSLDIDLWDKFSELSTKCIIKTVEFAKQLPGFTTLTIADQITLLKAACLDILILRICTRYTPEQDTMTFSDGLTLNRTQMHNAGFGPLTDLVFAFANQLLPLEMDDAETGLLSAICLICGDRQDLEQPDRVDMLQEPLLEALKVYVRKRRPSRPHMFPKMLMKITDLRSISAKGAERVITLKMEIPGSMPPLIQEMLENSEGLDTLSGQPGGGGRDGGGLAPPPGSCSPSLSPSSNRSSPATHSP

C#CC(O)CCC (configuration not stated)
not listed: [18] | [19]
inactive: all other assays above

CCCCC(CC)COC(=O)c1ccc(N(C)C)cc1 (configuration not stated)
active: [3] 53.9 µM | [4] 64.7 µM | [6] 61.7 µM | [14] 9.36 µM
not listed: [2] | [18] | [19]
inactive: all other assays above

C[C@]12CC[C@H]3C(=CCc4cc(O)ccc43)[C@@H]1CCC2=O
active: [14] 0.0626 µM
not listed: [18] | [19]
inactive: all other assays above

CC(C)Nc1ccc(NC(C)C)c2c1C(=O)c1ccccc1C2=O
active: [5] 3.35 µM
inactive: all other assays above

Cc1cnccn1
active: [5] 0.0965 µM
not listed: [2] | [18]
inactive: all other assays above

C=CCOC(=O)CC(C)C
not listed: [2]
inactive: all other assays above

CCOC(=O)CCC(C)=O
not listed: [18]
inactive: all other assays above
